Screens (PubChem)
A selection: hits, their analogues and other compounds. The true share with any hit is near 17%.
TGFb SMAD3 inh: blocks TGF-b signaling; HepG2 CAGA-GFP TGF-b/SMAD3 reporter, GFP fluorescence, 18 h; TGF-beta stimulated, 500 pg/mL final; Potency, µM (titrated, usually from 46.1 µM), actives largely listed as inhibitors; 410,000 tested, 1.2% active; AID 588855; note: nearly all actives have a fitted effect of over 65% in size
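GFP signal (ex488/em500-530) from TGF-beta-stimulated HEPG2 CAGA-GFP cells, 500 pg/mL final, 18 h at 37 degrees C in DMEM plus 1% FBS, normalized to unstimulated and DMSO-stimulated controls.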
S2 tox: viability counter-screen for ATXN expression inhibitors. S2 cells (HEK-293 line with an ATXN2-luciferase reporter) viability, CellTiter-Fluor protease fluorescence, 24 h. Potency, µM (top dose mostly 56.7 µM), hits mostly cytotoxic. 400,000 tested, 0.49% active. AID 651635; note: nearly all actives have a fitted effect of over 40% in size
HepG2 viability: HepG2 cytotoxicity, counter-screen for TGF-b inhibitors. 410,000 tested, 0.76% active. Potency, µM (doses to about 46.1 µM), most hits filed as cytotoxic. HepG2 CAGA-GFP viability, ATP luminescence, 18 h. AID 588856
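HepG2 CAGA-GFP cells (1000/well, DMEM with 1% FBS) received compound, then TGF-beta at 500 pg/mL final, and were incubated 18 hours at 37 degrees C. Viability was read by CellTiter-Glo luminescence. Media-only wells were set as complete cell-killing and DMSO as no toxicity.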
TDP1 cell noCPT: qHTS for Inhibitors of human tyrosyl-DNA phosphodiesterase 1 (TDP1): qHTS in cells in absence of CPT; Potency, µM (doses to about 46.2 µM), actives largely listed as inhibitors; DT40 Tdp1-/- hTDP1 cells, no CPT, ATP luminescence, 48 h; 420,000 tested, 15% active; note: nearly all actives have a fitted effect of over 55% in size
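Chicken DT40 Tdp1-/- cells complemented with human TDP1, screened without camptothecin (DMSO vehicle only), 400 cells/well. Compounds pin-transferred, cells incubated at 37 °C for at least 48 hr. Growth read as ATP-dependent luminescence (CellTiter-Glo, 30 min at RT).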
TDP1 cell CPT: DT40-hTDP1 cell growth loss with CPT; chicken DT40 Tdp1-/-;hTDP1 cells + 20 nM CPT, ATP luminescence, 48 h; Potency, µM (doses to about 46.2 µM), hits mostly inhibitors; AID 686979; 420,000 tested, 12% active; note: nearly all actives have a fitted effect of over 55% in size
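Chicken DT40 Tdp1-/- cells complemented with human TDP1, 400 cells/well, exposed to compounds plus 20 nM camptothecin for at least 48 h at 37 C; viability read as ATP content by CellTiter-Glo luminescence.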
ATXN2 expr inh: inhibitors of ATXN2 expression; HEK-293 ATXN2-luciferase reporter, luminescence, 24 h; Potency, µM (series often up to 57 µM), usual class: inhibitors; 360,000 tested, 0.72% active; note: nearly all actives have a fitted effect of over 55% in size
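qHTS (up to 57 uM final) was run with 24 h compound exposure of reporter cells at 37 °C. Each well was multiplexed: SteadyGlo luminescence measured ATXN2-luciferase expression after a fluorogenic Gly-Phe-AFC viability readout (25 uM final).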
Of the large screens only hits and unclear results are named; the others gave an inactive call; ! = a repeat was not active. Calls come from the whole dose curve; as a rule, active = well fitted curve in the direction sought with a large enough effect; inconclusive = small, poorly fitted or top-dose-only effect, or another doubt; inactive = no such curve, though single readings can be large; an effect the other way counts as inactive or inconclusive.

CCN(CC)c1ccc(NC(=O)c2ccccc2)cc1S(=O)(=O)Nc1ccccc1OC	TDP1 cell noCPT 16µM, TDP1 cell CPT inconclusive
O=C(NCc1cccnc1)C1CCCCN1S(=O)(=O)c1ccc(F)cc1 (centres undefined)	none
COCCCNC(=O)CCCn1c(SCC(=O)c2ccc(F)cc2)nc2c(sc3ccccc32)c1=O	none
CC(C)CC(C(=O)O)N1C(=O)[C@@H]2[C@H](C1=O)[C@@H]1C[C@H]2C(Br)C1Br (some centres undefined)	none
CCN1C(=O)/C(=C/C=C2/SCCN2C)SC1=S	TDP1 cell noCPT 13µM, TDP1 cell CPT inconclusive
CCCNC(=O)Nc1cccc(C(=O)OC)c1	none (no result: ATXN2 expr inh)
Nc1nc2c(s1)CCCCCCCCCC2	TDP1 cell noCPT inconclusive
CN1CCN(C(=O)CSc2nc(-c3cccs3)cc(-c3cccs3)c2C#N)CC1	TDP1 cell noCPT 18µM, TDP1 cell CPT inconclusive
CC(CNC(=O)C1CCN(S(=O)(=O)c2ccc3c(ccn3C)c2)CC1)c1ccccc1 (centres undefined)	none
COC(=O)C1=C[C@@H](C(=O)OC)C2C3=C(C(=O)[C@@]2(C)NC(=O)c2ccccc2)[C@H](C)[C@@H]2C(=O)N(C)C(=O)[C@@H]2[C@@H]3C1 (some centres undefined)	none (no result: S2 tox, TDP1 cell noCPT, TDP1 cell CPT, ATXN2 expr inh)
CCOC(=O)N1CCN(C(=O)CNC(=O)c2nn(-c3ccc(OC)c(OC)c3)c(=O)c3ccccc23)CC1	TDP1 cell noCPT inconclusive
Cc1ccc(NC(=O)N(Cc2cn(C)c3ccccc23)C2CCCCC2)cc1C	TDP1 cell noCPT 5.2µM, TDP1 cell CPT 5.8µM
Cn1c(=O)c(C(=O)NC2CCCCCCC2)c(O)c2ccccc21	TDP1 cell noCPT 21µM, TDP1 cell CPT 21µM
CN(C)c1ccc(/C=C/c2cc(N(C)C)nc3ccccc23)cc1	TGFb SMAD3 inh inconclusive, TDP1 cell noCPT 0.891µM, TDP1 cell CPT 1µM (no result: S2 tox, ATXN2 expr inh)
CCOC(=O)c1ccc(Nc2sc(C(=O)c3cccc([N+](=O)[O-])c3)c(N)c2C#N)cc1	S2 tox inconclusive, TDP1 cell noCPT 0.73µM, TDP1 cell CPT 1µM (no result: ATXN2 expr inh)
COc1cc(CN2CCN(c3ccccc3C)CC2)cc([N+](=O)[O-])c1O	none
Cc1ccc([N+](=O)[O-])cc1S(=O)(=O)Nc1cccc(-c2ccc(N3CCOCC3)nn2)c1	TDP1 cell noCPT inconclusive
CN(C)S(=O)(=O)c1cccc(C(=O)OCC(=O)NC2CCCc3ccccc32)c1 (centres undefined)	none
Cc1cc(C(=O)CSc2nnc(Nc3ccccc3F)s2)c(C)n1CC1CCCO1 (centres undefined)	TDP1 cell noCPT inconclusive, TDP1 cell CPT inconclusive
Cc1ccc(-c2nc3ccccn3c2Nc2ccccc2C)o1	TDP1 cell noCPT 16µM, TDP1 cell CPT inconclusive (no result: TGFb SMAD3 inh, S2 tox, HepG2 viability, ATXN2 expr inh)
COc1ccccc1-c1cc(NCc2cccc(C)c2)ncn1	TDP1 cell noCPT 18.4µM, TDP1 cell CPT 13µM (no result: TGFb SMAD3 inh, S2 tox, HepG2 viability, ATXN2 expr inh)
CC(Oc1ccc(Cl)cc1Cl)C(=O)Nc1ccncc1 (centres undefined)	TDP1 cell noCPT 9.2µM, TDP1 cell CPT 21µM
CCOc1ccc2[nH]c(=O)c(CN(Cc3ccco3)C(=O)c3cccc(F)c3)cc2c1	TDP1 cell noCPT 23.1µM, TDP1 cell CPT inconclusive
Cc1ccc(-n2nc3c(=O)n(CC(=O)NCCc4ccccc4C)nc(C)c3c2C)cc1	TDP1 cell noCPT inconclusive, TDP1 cell CPT inconclusive, ATXN2 expr inh inconclusive
Cc1ccc2nc(NC(=O)C3CCN(S(=O)(=O)c4cnc[nH]4)CC3)sc2c1	TDP1 cell noCPT 16µM, TDP1 cell CPT inconclusive
O=C(Nc1ccccc1C(F)(F)F)c1ccc2nccnc2c1	none
C=CCN1C=C2C(=O)C(C)(OC(=O)c3cnc4ccccc4n3)C(=O)C=C2C=C1/C=C/COC (centres undefined)	TGFb SMAD3 inh inconclusive, S2 tox inconclusive, TDP1 cell noCPT 16µM, TDP1 cell CPT inconclusive
CC(C)(C)C(=O)COc1ccccc1[N+](=O)[O-]	S2 tox inconclusive, TDP1 cell noCPT inconclusive, TDP1 cell CPT 15µM
Cc1ccccc1/C=c1\s/c(=C\C(=O)C(C)(C)C)[nH]c1=O	TGFb SMAD3 inh inconclusive, S2 tox inconclusive, TDP1 cell noCPT 10µM, TDP1 cell CPT 13µM
CC(C)(C)OC(=O)C[C@@H]1C/C=C\C[C@@H](CC(=O)N(CCO)Cc2ccccc2)C(=O)NCCOC1=O	none
COc1cccc2sc(NN)nc12	TDP1 cell noCPT inconclusive, TDP1 cell CPT inconclusive
Cc1ccccc1Nc1c(-c2c(F)cccc2Cl)nc2ccc(Br)cn12	S2 tox inconclusive, TDP1 cell noCPT inconclusive, TDP1 cell CPT inconclusive
COCC(C)n1c(SCC(=O)N2CCCCC2)nc2ccccc2c1=O (centres undefined)	TDP1 cell noCPT inconclusive, TDP1 cell CPT inconclusive
Cc1ccc(S(=O)(=O)/N=C(\N)Nc2nc(C)c3cc(C)ccc3n2)cc1	TDP1 cell noCPT inconclusive, TDP1 cell CPT inconclusive
COc1ccc(/C=C/C(O)=C2/C(=O)NC3(C)CC2c2ccccc2O3)c(OC)c1OC (centres undefined)	S2 tox inconclusive, TDP1 cell noCPT 7.3µM, TDP1 cell CPT 8.2µM (no result: ATXN2 expr inh)
CC1CCCCN1CCCNC(=O)c1cc(Sc2ccc(Cl)cc2)nc2ccccc12 (centres undefined)	TDP1 cell noCPT 21µM, TDP1 cell CPT 18µM (no result: S2 tox, ATXN2 expr inh)
O=C(Nc1ccon1)C1CCN(S(=O)(=O)c2cccs2)CC1	TDP1 cell noCPT 23µM, TDP1 cell CPT inconclusive
COc1cccc(CNC(=O)c2c(C)nn(-c3cccc(C)c3)c2-n2cccc2)c1	TDP1 cell noCPT 14.6µM, TDP1 cell CPT inconclusive (no result: S2 tox, ATXN2 expr inh)
COc1ccc(-n2nnnc2SCC(=O)c2ccc(O)c(O)c2)cc1	TDP1 cell noCPT inconclusive, TDP1 cell CPT inconclusive
Cc1cc2c(c(-c3nc4ccccc4s3)c1)OC(CNC(=O)CCc1cccnc1)C2 (centres undefined)	S2 tox inconclusive, TDP1 cell noCPT 0.13µM, TDP1 cell CPT 0.12µM (no result: TGFb SMAD3 inh, HepG2 viability, ATXN2 expr inh)
Cc1cc(Cl)ccc1NC(=S)NCc1ccc(Cl)cc1	TDP1 cell noCPT 23µM, TDP1 cell CPT inconclusive
CCc1ccccc1OCC(=O)Nc1cc(S(=O)(=O)N2CCOCC2)ccc1N1CCCCC1	TDP1 cell noCPT 7.31µM, TDP1 cell CPT 23.1µM
CCOC(=O)c1cnc(SC)nc1Nc1cccc(F)c1	none
Cc1ccc(C(=O)N2CCc3cc(CNS(=O)(=O)c4cccs4)ccc32)cc1	TDP1 cell noCPT 18µM, TDP1 cell CPT 15µM (no result: S2 tox, ATXN2 expr inh)
Cc1cc(OC(=O)c2cc(C(F)(F)F)cc(C(F)(F)F)c2)c([N+](=O)[O-])c(=O)[nH]1	none
